Test [1] in a line: qHTS RealTime-Glo MT Cell Viability Assay in HepG2 cells - 40 hour (AID 1224870). Further: nearly all actives have a fitted effect of over 50% in size. A digest of the protocol:
(§1)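 HepG2 cells mixed with RealTime-Glo MT reagents (NanoLuc plus cell-permeant prosubstrate) were seeded at 600 cells/well, incubated 5 h at 37 C/5% CO2, then pinned with compounds in DMSO; nonlytic luminescence tracked viability during 40 h treatment.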
In general terms: Quantitative high-throughput screening tests each substance at several concentrations.

Test [2] can be described thus: qHTS RealTime-Glo MT Cell Viability Assay in HEK293 cells - 16 hour (AID 1224872). Further: nearly all actives have a fitted effect of over 50% in size. In a few lines:
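HEK293 cells seeded with NanoLuc/prosubstrate reagent, rested 5 h at 37 C, then dosed and kept at 37 C up to 40 h. Nonlytic real-time luminescence from viable cells read at 0, 8, 16, 24, 32 and 40 h.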

A short description of test [3]: qHTS RealTime-Glo MT Cell Viability Assay in HepG2 cells - 8 hour (AID 1224873). Further: nearly all actives have a fitted effect of over 55% in size. In a few lines:
as §1

Test [4] in a line: qHTS RealTime-Glo MT Cell Viability Assay in HEK293 cells - 40 hour (AID 1224874). Further: nearly all actives have a fitted effect of over 50% in size. To be noted: RealTime-Glo luminescence; max response: hits give low values. In a few lines:
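Viable HEK293 cells reduce a cell-permeant prosubstrate; the product diffuses out and is consumed by NanoLuc in the medium to give light. Compounds went in after a 5 h incubation and plates were read over the treatment course.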

Test [5] in a line: A CellTox Green Cytotoxicity Assay to monitor cytotoxicity in HEK293 cells - 24 hour (AID 1224875). Further: nearly all actives have a fitted effect of over 45% in size. A digest of the protocol: (§2)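 Fluorescence intensity, read at 0, 8, 16, 24, 32 and 40 h of compound treatment, reflected dye binding to DNA of dead HEK293 cells; compounds (23 nL, DMSO) were added 5 h after plating cells with reagent.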
The nature of test [6]: A CellTox Green Cytotoxicity Assay to monitor cytotoxicity in HepG2 cells - 16 hour (AID 1224876). Further: nearly all actives have a fitted effect of over 45% in size. A digest of the protocol:
(§3)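 Using 1536-well format, dye-containing HepG2 suspension was seeded, allowed 5 h at 37 C/5% CO2, dosed by pintool with compounds, positive and negative controls, and imaged for fluorescence across 40 h.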

Test [7] can be described thus: qHTS RealTime-Glo MT Cell Viability Assay in HepG2 cells - 32 hour (AID 1224877). Further: nearly all actives have a fitted effect of over 55% in size. A digest of the protocol: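 HepG2 cells (600/well) were dispensed with RealTime-Glo reagents, incubated 5 h at 37 °C, then treated with compounds in DMSO for up to 40 h. Nonlytic NanoLuc luminescence reflecting viable cells was read at each stated time point.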
Test [8] in a line: A CellTox Green Cytotoxicity Assay to monitor cytotoxicity in HepG2 cells - 24 hour (AID 1224878). Further: nearly all actives have a fitted effect of over 45% in size. A digest of the protocol:
as §3

Test [9] in a line: A CellTox Green Cytotoxicity Assay to monitor cytotoxicity in HEK293 cells - 40 hour (AID 1224871). Further: nearly all actives have a fitted effect of over 45% in size. A digest of the protocol: as §2
A short description of test [10]: A CellTox Green Cytotoxicity Assay to monitor cytotoxicity in HepG2 cells - 40 hour (AID 1224879). Further: nearly all actives have a fitted effect of over 40% in size. A digest of the protocol: as §3

Results on 29 molecules are retold here after PubChem BioAssay (Tox21).

Where “and” joins values, the source holds several entries; their conditions need not be identical. Equal entries are not always repeated. Records with an inconclusive call do not appear. Values without a mark were called inactive. Calls of active or inactive are those of the source. The call rests on the fitted dose curve; in most records, active means well fitted curve in the direction sought with a large enough effect in the repeat runs; inconclusive means weak or mixed curves; inactive means no such curve, though single readings can be large; an effect the other way counts as inactive or inconclusive.
On the % scale 0 is the no-effect control and ±100 the full control effect; potency means the concentration at half of the fitted maximal effect.

For the molecule `O=C(CCC1CCN(Cc2ccccc2)CC1)c1ccc2c(c1)NCCCC2`, the Potency entry in [1], in [3], in test [5], in test [6], in test [7] and in test [8] was “inactive” each time. Also, the Potency in test [2] and in test [4] was 9.52 µM (active) throughout.

For the molecule `CC(=O)[C@H]1CC[C@H]2[C@@H]3C[C@H](C)C4=CC(=O)CC[C@]4(C)[C@H]3[C@@H](O)C[C@]12C`, the Potency result in test [1], in test [9], in test [3], in test [5], in test [8] and in test [10] was “inactive” in each case.

As for `Nc1ccc(S(=O)(=O)O)cc1`, the Potency result in test [1], in [2], in test [3], in test [5], in test [6] and in test [7] was “inactive” each time. The Potency result in test [8] and in [10] was “inactive” each time. The max response in test [4] is 0.165%.

As for `C/C=C/C=C/CCCCCCCO`, the Potency result in [1], in [2], in test [3], in test [5], in [6] and in test [7] was “inactive” each time. In [4], the max response is -18.5%.

In the case of `CCOC(=O)OCC`, the Potency result in test [1], in [2], in test [3], in test [5], in test [6] and in [7] was “inactive” throughout. In addition, the Potency entry in test [8] and in test [10] was “inactive” in each case. Moreover, in test [4], the max response was 7.38%.

Take `Cc1c(C(=O)NN2CCCCC2)nn(-c2ccc(Cl)cc2Cl)c1-c1ccc(Cl)cc1`: the Potency entry in test [1], in [9], in test [3], in test [6], in test [7] and in test [8] was “inactive” each time. Further, the Potency result in test [10] is “inactive”.

For `COCC(O)CO` (configuration not stated), the Potency entry in test [1], in test [2], in test [3], in test [5], in test [6] and in test [7] was “inactive” in each case. The Potency result in [8] and in test [10] was “inactive” throughout. Besides, in [4], the max response is -5.25%.

Take `O=C(N/N=C/c1ccc([N+](=O)[O-])o1)c1ccc(O)cc1`: the Potency entry in test [6] and in [8] was “inactive” each time.

In the case of `O=C(CCCN1CCN(c2ccc(F)cc2)CC1)NC1c2ccccc2CSc2ccccc21` (configuration not stated), the Potency is 19 µM (active) in [2], 16.9 µM (active) in [4], 23.9 µM (active) in [8] and 23.9 µM (active) in [10].

For `CN(C)CCOC1=Cc2ccccc2Sc2ccc(Cl)cc21`, the Potency entry in test [3] and in test [5] was “inactive” throughout. In addition, the max response in test [4] was -22.7%. Further, the figures for the Potency in test [7], in test [8] and in [10] were 21.3 µM (active), 23.9 µM (active) and 23.9 µM (active), respectively.

On to `CNCCCC1c2ccccc2C=Cc2ccccc21`, for which, in [3], the Potency result was “inactive”. Moreover, the Potency in test [4], in test [7] and in test [10] was 23.9 µM (active) in each case.

Turning to `COc1ccc([C@@H]2Sc3ccccc3NC(=O)[C@@H]2O)cc1`, the Potency result in [1], in test [3], in [5], in test [6], in [7] and in [8] was “inactive” throughout.

As to `CCC(Cc1ccccc1)(C(=O)c1ccc(N2CCOCC2)cc1)N(C)C` (configuration not stated), the Potency result in test [1], in test [3], in test [5], in [6], in [7] and in test [8] was “inactive” each time. Also, in test [10], the Potency entry is “inactive”.

As to `CCCCN(CCCC)C(=S)SSC(=S)N(CCCC)CCCC`, the Potency entry in test [1], in test [5], in test [6], in test [8] and in test [10] was “inactive” in each case. Also, the Potency in test [2] was 48.5 µM (active); in test [4] it was 38.5 µM (active).

For `CCOC(=O)[C@@H](C)Oc1ccc(Oc2nc3ccc(Cl)cc3o2)cc1`, the Potency result in test [9], in test [5], in test [6], in test [8] and in test [10] was “inactive” in each case. The Potency in [2] was 21.9 µM (active); in test [3], 7.76 µM (active); in test [4] it was 21.9 µM (active).

For the molecule `CN1CCN(CCCN2c3ccccc3Sc3ccc(S(=O)(=O)N(C)C)cc32)CC1`, the Potency entry in [3] is “inactive”. Besides, the Potency in test [6] is 23.9 µM (active); in [8], 26.8 µM (active); in test [10], 26.8 µM (active).

On to `CC(C)(O)c1ccccc1CC[C@@H](SCC1(CC(=O)O)CC1)c1cccc(/C=C/c2ccc3ccc(Cl)cc3n2)c1`, for which the Potency result in test [1], in test [2], in [3], in [6], in [7] and in [8] was “inactive” throughout. Further, the Potency result in [10] is “inactive”. For the same molecule, in [4], the max response is 0.38%.

On to `COc1cc2c(N3CCN(C(=O)Nc4ccc(OC(C)C)cc4)CC3)ncnc2cc1OCCCN1CCCCC1`, for which the Potency result in [3], in test [5] and in [7] was “inactive” each time. Also, the Potency in test [4] was 9.52 µM (active); in test [10], 26.8 µM (active).

Regarding `CC(Cl)C(Cl)Cl` (configuration not stated), the Potency result in test [1], in [2], in test [3], in test [6], in test [7] and in test [8] was “inactive” in each case. Besides, in test [10], the Potency entry was “inactive”. For the same molecule, the max response in test [4] is -7.3%.

Consider `CCCCC(=O)O[C@]1(C(=O)CO)[C@@H](C)C[C@H]2[C@@H]3CCC4=CC(=O)C=C[C@]4(C)[C@@]3(F)[C@@H](O)C[C@@]21C`, for which the Potency entry in test [1], in test [5], in test [6], in test [7], in test [8] and in [10] was “inactive” each time.

Turning to `CCCCCCCCCCCCCCC[C@H](O)[C@@H](N)CO`, the Potency in test [9] was 23.9 µM (active); in test [4] it was 26.8 µM (active); in test [5] it was 21.3 µM (active); in test [6], 23.9 µM (active); in [7] it was 26.8 µM (active); in test [8] it was 26.8 µM (active). In addition, the Potency in test [10] was 26.8 µM (active).

For `O=C(O)c1ccccc1NCCc1ccccc1`, the Potency entry in test [1], in [3], in test [5], in test [6], in test [7] and in test [8] was “inactive” throughout. The Potency entry in [10] was “inactive”. Also, in test [4], the max response is -0.281%.

`COCc1c(C(C)C)nc(C(C)C)c(/C=C/[C@@H](O)C[C@@H](O)CC(=O)O)c1-c1ccc(F)cc1`: the Potency result in test [9], in [5] and in test [6] was “inactive” each time. Besides, in test [10], the Potency was 379 nM (active) and 4.84 µM (active).

On to `CC(COc1ccc(C(C)(C)C)cc1)OS(=O)OCCCl` (configuration not stated), for which the Potency entry in [1], in test [3], in [5], in test [6], in test [7] and in test [10] was “inactive” each time. For the same molecule, the Potency in [4] was 0.391 µM (active).

For `O=C(NCCCN1CCOCC1)c1ccc(Cl)cc1`, the Potency result in test [1], in test [2], in test [3], in test [6], in test [8] and in test [10] was “inactive” each time. In addition, in [4], the max response was 7.84%.

For the molecule `CC(=O)OCC(=O)[C@H]1CC[C@H]2[C@@H]3CCC4=CC(=O)CC[C@]4(C)[C@H]3CC[C@]12C`, the Potency entry in test [1], in test [3], in [5], in [7], in test [8] and in test [10] was “inactive” each time.

Take `c1cc[c]([Bi]([c]2ccccc2)[c]2ccccc2)cc1`: the Potency entry in test [1], in test [2], in test [3] and in [6] was “inactive” throughout.

On to `O=C(CCCN1CCC(O)(c2ccc(Br)cc2)CC1)c1ccc(F)cc1`, for which the Potency entry in test [9] and in test [3] was “inactive” each time. Further, the Potency in test [2] is 9.52 µM (active); in test [4], 10.7 µM (active); in test [8], 23.9 µM (active); in test [10], 23.9 µM (active).

As for `CCCCCCCCCCCC(=O)[O][Sn]([CH2]CCC)([CH2]CCC)[O]C(=O)CCCCCCCCCCC`, the Potency was 19 µM (active) in [1]; 7.56 µM (active) in [4]; 19 µM (active) in test [7]; 19 µM (active) in test [8]; 16.9 µM (active) in test [10]. The Potency entry in test [3], in [5] and in test [6] was “inactive” in each case.
